Values joined by “and” are separate entries in the source; they are usually repeats but may differ in a detail not shown here. Equal values may be shown once. Records with an inconclusive call do not appear. Active and inactive are the calls of the source. Unless noted, how the calls were made is not given here.
Columns and labels:
[1] = qHTS Assay for Identifying Gametocytocidal Compounds (AID 743244; active means well fitted curve in the direction sought with a large enough effect; an effect the other way counts as inactive or inconclusive;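 further: on the % scale 0 is the no-effect control and ±100 the full control effect; actives lower the fluorescent signal which means gametocytes are killed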); conditions: P. falciparum 3D7 stage III-V gametocytes, alamarBlue, 72 h; max response: stronger effect = lower value
How it was run: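 Viability read-out was resazurin reduction (alamarBlue, 24 h) measured at Ex 525/Em 598 nm. Beforehand, late-stage (III-V) 3D7 P. falciparum gametocytes at 20,000 cells/well were incubated with compound 72 h at 37C under 5% CO2.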

[2] = qHTS profiling for inhibitors of Plasmodium falciparum (3D7) proliferation (AID 743322);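 further: infected erythrocytes exposed to compound for 72 h before lysis; 100% = DMSO vehicle wells and 0% = 0.29 µM artemisinin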; conditions: P. falciparum 3D7 proliferation; at 28.7 µM (top of the series) unless noted
How it was run: (§1)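 Erythrocytes infected with P. falciparum (0.3% parasitemia, 2.5% hematocrit) incubated with compounds 72 h at 37 C, 5% CO2. Lysis with saponin/Triton buffer containing SYBR Green I, overnight at room temperature in the dark; DNA fluorescence (485/535 nm) normalised to 0.29 uM artemisinin and DMSO.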

[3] = qHTS profiling for inhibitors of Plasmodium falciparum (DD2) proliferation (AID 743323); conditions: lower = more inhibition; at 28.7 µM (top of the series) unless noted
How it was run: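 P. falciparum Dd2-infected erythrocytes (0.3% parasitemia, 2.5% hematocrit) exposed 72 h at 37 C, 5% CO2. Lysis with SYBR Green, overnight at room temperature, fluorescence 485/535 nm; normalized to 0.29 uM artemisinin and DMSO.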

[4] = qHTS profiling for inhibitors of Plasmodium falciparum (HB3) proliferation (AID 743324; active means well fitted curve in the direction sought with a large enough effect; an effect the other way counts as inactive or inconclusive;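 further: 100% = DMSO vehicle wells and 0% = artemisinin-treated control wells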); conditions: Plasmodium falciparum HB3 blood-stage proliferation; at 28.7 µM (top of the series) unless noted
How it was run: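 P. falciparum HB3 grown in erythrocytes (0.3% parasitemia, 2.5% hematocrit final) with compound for 72 h at 37 C, 5% CO2. Parasite DNA detected by SYBR Green after saponin/triton lysis overnight; normalized to 0.29 uM artemisinin and DMSO.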

[5] = qHTS profiling of the MIPE4 collection as inhibitors of Plasmodium falciparum (3D7) proliferation (AID 743344);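 further: scaled between DMSO vehicle wells and 0.29 µM artemisinin as full inhibition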; conditions: P. falciparum 3D7 in erythrocytes, SYBR Green DNA fluorescence, 72 h; at 28.5 µM (top of the series) unless noted
How it was run: as §1

[6] = qHTS profiling of the MIPE4 collection as inhibitors of Plasmodium falciparum (DD2) proliferation (AID 743345); conditions: P. falciparum Dd2 in erythrocytes, SYBR Green DNA, 72 h; at 28.5 µM (top of the series) unless noted
How it was run: as §1

[7] = qHTS profiling of the MIPE4 collection as inhibitors of Plasmodium falciparum (DD2) proliferation (Rep 2) (AID 743346); conditions: P. falciparum Dd2 in erythrocytes, SYBR Green DNA, 72 h; at 28.5 µM (top of the series) unless noted
How it was run: as §1

Compound	max response [1]	remaining parasite growth % (stronger effect = lower value) [2]	activity, percent of control [3]	remaining proliferation (% of control), lower = more inhibition [4]	parasite growth, % of DMSO control [5]	parasite growth remaining, % of DMSO control (lower = more inhibition) [6]	parasite growth, % of control (lower = inhibition) [7]
Cc1n[nH]c(C)c1Cc1sc2c(c1C(=O)N1C[C@H](O)CO1)c(=O)n(C)c(=O)n2CC(C)C	4.91% (inactive)	111%	99.9%	81.9%	161%	107%	86.3%
NC(=O)C1CCCc2c1[nH]c1ccc(Cl)cc21 (stereo not drawn)	9.85% (inactive)	100%	94.6%	95%	92%	–	145%
O=C1CCCC2=C1C(c1[nH]ncc1Cl)N=C(Nc1nc3ccccc3o1)N2 (stereo not drawn)	6.89% (inactive)	115%	105%	114%	20.6%	10.9%	8.08%
O=C(C=Cc1ccc(/C=C/C(=O)Nc2ccc(C3=NCCN3)cc2)cc1)Nc1ccc(C2=NCCN2)cc1	6.08% (inactive)	15.9%	27.3%	10.9%	25.9%	39%	40.5%
CCCc1nn(C)c2c(=O)[nH]c(-c3cc(S(=O)(=O)N4CCN(C)CC4)ccc3OCC)nc12	18.4% (inactive)	98.3%	102%	61.6%	21.3%	–	51.4%
CNC(=O)c1ccc(N2C(=S)N(c3ccc(C#N)c(C(F)(F)F)c3)C(=O)C2(C)C)cc1F	12% (inactive)	87.6%	87.8%	62.8%	53.9%	–	53.7%
Cc1cc(SCc2sc(-c3ccc(C(F)(F)F)cc3)nc2C)ccc1OCC(=O)O	25.7% (inactive)	106% and 98.8%	99.9% and 82.6%	77.3% and 39.3%	64.2%	96.2%	50.7%
Oc1cccc(-c2nc(N3CCOCC3)c3oc4ncccc4c3n2)c1	-13.9% (inactive)	-0.106%	2.54%	1.45%	6.68% [at 57.5 µM]	8.08% [at 57.5 µM]	21.1% [at 57.5 µM]
Nc1cccc(S(=O)(=O)N2CCCN(S(=O)(=O)c3ccc4c(c3)OCCO4)CC2)c1	3.74% (inactive)	111%	101%	70.3%	257%	102%	120%
C[C@@H]1C[C@H]2[C@@H]3CCC4=CC(=O)C=C[C@]4(C)C3(F)[C@@H](O)C[C@]2(C)[C@@]1(O)C(=O)CO (stereo partly drawn)	2.96% (inactive)	109%	95.7%	85.9%	71.2%	96%	146%
CCOc1ccn(-c2ccc(F)cc2)c(=O)c1C(=O)Nc1ccc(Oc2ccnc(N)c2Cl)c(F)c1	18.8% (inactive)	83.7%	56.6%	36.7%	41.2%	80.4%	36%
CCOc1cc(C(=O)Nc2ccc(Cl)c(-c3nc4ccccc4[nH]3)c2)cc(OCC)c1OCC	-21.5% (inactive)	1.56%	15.9%	0.587%	5.5%	–	17%
C#Cc1cccc(Nc2ncnc3cc(OCCOC)c(OCCOC)cc23)c1	10.7% (inactive) and -0.582% (inactive)	12.2%	27.9%	6.23%	24.3%	–	43.1%
CN(C)C(=O)c1ccc(S(=O)(=O)c2ccc(NC(=O)[C@@](C)(O)C(F)(F)F)c(Cl)c2)cc1	2.79% (inactive)	67.3%	97.4%	–	34.8%	96.7%	95.9%
CCC(C)(C)C(=O)O[C@H]1C[C@@H](C)C=C2C=C[C@H](C)[C@H](CC[C@@H]3C[C@@H](O)CC(=O)O3)[C@H]21	5.81% (inactive)	116% [at 9.63 µM]	–	86.8% [at 9.63 µM]	6.94%	42%	13.8%
CS(=O)(=O)Oc1ccc2c(NC(N)=O)c(C(=O)c3ccc(Cl)cc3Cl)oc2c1	25% (inactive)	75.4%	–	94.7%	49.8%	82.7%	–
COc1cc2nccc(Oc3ccc(NC(=O)NC4CC4)c(Cl)c3)c2cc1C(N)=O	-10.8% (inactive)	63.1%	–	30.9%	17.7%	70.8%	–

From PubChem BioAssay (NCATS)
